The record followed here is the supplement of paper PMC4894684.

Structures are written as SMILES. Structures can show the parent of a compound that is named as a salt. ± gives the standard deviation of the averaged measurements.

The test deals with Toxoplasma gondii RH (in HFF). Nature of the test: parasite growth relative to the screen mean (all compounds = 100%); higher = less inhibition of parasite growth. The settings on record: 5 µM; 72 h; oxygen 21 %. The method, boiled down: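 Values give growth relative to the screen mean. The screen mean (all compounds) is set at 100%, and two screens were averaged. Compounds at 5 µM final were placed on confluent human foreskin fibroblasts, which were infected within 2 h with RH β-Gal–GFP Toxoplasma (MOI 1:5) and kept 72 h at 21% O2 before a CPRG β-Gal readout against in-plate standard curves.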
In turn, `CN1CCC(c2c[nH]c3ccc(O)cc23)CC1` displayed a parasite growth of 177 ± 16%.

Regarding `NCC(CS(=O)(=O)O)c1ccc(Cl)cc1` (stereo unspecified) [Saclofen], the parasite growth came out at 114 ± 24%.

Compound `O=C1Nc2cc(Cl)c(Cl)cc2N2CCNCC12` (stereo unspecified) gave a parasite growth of 176 ± 7.8%.

On to `CC[C@@H](CO)NC(=O)[C@@H]1C=C2c3cccc4c3c(cn4C)C[C@H]2N(C)C1` [Methysergide maleate], for which the parasite growth was found to be 189 ± 24%.

With `Cc1onc(O)c1CC(N)C(=O)O` (racemic), the parasite growth came out at 107 ± 41%.

Take `Cc1[nH]c2ccc(O)cc2c1CCN` [2-Methyl-5-hydroxytryptamine hydrochloride]: the parasite growth turned out to be 139 ± 37%.

For the compound `OC(Cc1ccncc1)C(Cl)(Cl)Cl` (stereo unspecified), the parasite growth is 133 ± 9.6%.

`C=CCN1C[C@H](C)N([C@H](c2ccc(C(=O)N(CC)CC)cc2)c2cccc(O)c2)C[C@H]1C`: the parasite growth was 110 ± 22%.

Regarding `COc1cc2c(c(OC)c1OC)-c1ccc(OC)c(=O)cc1[C@@H](NC(C)=O)CC2` [Colchicine], the parasite growth was 115 ± 27%.

In the case of `COc1ccc(C(=O)c2c(C)n(CCN3CCOCC3)c3cc(I)ccc23)cc1`, the parasite growth stood at 149 ± 18%.

Compound `CCCCC/C=C\C/C=C\C/C=C\C/C=C\CCCC(=O)Nc1ccc(O)cc1` showed a parasite growth of 31.3 ± 14%.

As to `c1ccc(C2CNCc3ccccc32)cc1` (stereo unspecified) [4-Phenyl-1,2,3,4-tetrahydroisoquinoline hydrochloride], the parasite growth amounted to 98.2 ± 12%.

Compound `CCCN(CCC)C1CCc2cccc(O)c2C1` (stereo unspecified) [8-Hydroxy-DPAT hydrobromide] yielded a parasite growth of 121 ± 11%.

`COc1ccc(CNC(=O)/C=C/c2ccc3[nH]cc(CCN(C)C)c3c2)cc1` registered a parasite growth of 98.3 ± 31%.

The compound `COC1(C[S@+]([O-])c2ccccc2)CCN(CCc2c[nH]c3ccc(F)cc23)CC1` returned a parasite growth of 67.1 ± 9.3%.

On to `O=C(CCCN1CCC2(CC1)C(=O)N(Cc1cccc(F)c1)CN2c1ccccc1)c1ccc(F)cc1` [3'-Fluorobenzylspiperone maleate], for which the parasite growth was below 0%.

On to `Cc1ncsc1CCCl` [Chlormethiazole hydrochloride], for which the parasite growth was 60 ± 21%.

For the compound `CN1c2ccccc2C(NCCCCCCC(=O)O)c2ccc(Cl)cc2S1(=O)=O` (stereo unspecified) [Tianeptine], the parasite growth worked out at 98.7 ± 16%.

Consider `Cc1nc(N)sc1CCN` [Amthamine dihydrobromide], for which the parasite growth was determined as 94 ± 4.8%.

For `COc1cc2c(cc1OC)C1CC(=O)C(CC(C)C)CN1CC2` (stereo unspecified) [Tetrabenazine], the parasite growth worked out at 132 ± 1.5%.

Compound `C=CCN1C[C@H](C)N([C@H](c2ccc(C(=O)N(CC)CC)cc2)c2cccc(OC)c2)C[C@H]1C` yielded a parasite growth of 42.5 ± 3.7%.

As to `Clc1cccc(SC2CCNCC2)n1` [Anpirtoline hydrochloride], the parasite growth worked out at 76.4 ± 27%.

The compound `COC(=O)[C@@H](N)CCCNC(=N)N[N+](=O)[O-]` [L-NAME hydrochloride] displayed a parasite growth of 81.5 ± 24%.

`S=C(NC1CCCCC1)N1CCC(c2cnc[nH]2)CC1` [Thioperamide] gave a parasite growth of 124 ± 20%.

On to `Cc1ccc2c(c1)C1(CCN(CCc3nc(-c4ccccc4)oc3C)CC1)OC(=O)N2`, for which the parasite growth was 96.7 ± 3.8%.

Consider `C#CCOC(=O)C1=CCCN(C)C1` [Arecaidine propargyl ester tosylate], for which the parasite growth was determined as 137 ± 4.5%.
